Source: PubChem BioAssay AID588382 (National Center for Advancing Translational Sciences (NCATS), 2011)
The whole screen tested about 1,300 compounds, of which about 150 (12%) were called active. A call without a number means that no potency is given here. About 30% were inconclusive and are not listed. The sample holds actives, similar compounds and a random draw of the others, so the mix is not that of the screen. Calls follow the shape of the dose curve; as a rule, active = well fitted cell-killing curve with a large enough effect; inconclusive = small, poorly fitted or top-dose-only effect, or effect the other way; inactive = flat fitted curve, though single readings scatter.
Potency is read from the fitted curve at half-maximal effect.

Assay: qHTS of small molecules that selectively kill Giardia lamblia: Hit Validation in HepG2 cytotox;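 also: compound exposure lasted overnight at 37 deg C; nearly all actives have a fitted effect of over 55% in size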
Conditions: cell viability; Potency: HepG2 cytotoxicity; series mostly up to 38.3 µM
In short: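 HepG2 cells seeded and incubated overnight at 37 deg C, then 23 nL compound added by pintool and incubated overnight at 37 deg C. Viability read as ATP luminescence with ATPLite after 15 min at room temperature.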
In the case of `O=[N+]([O-])c1ccc(CN2CCN(c3ccc(F)cc3)CC2)o1`, the Potency is reported as “inactive”. In the case of `O=C(c1ccc([N+](=O)[O-])o1)N1CCc2ccccc2C1`, the Potency is reported as “inactive”. For `COC(=O)c1cc(NC(=O)c2cc(C(C)(C)C)nn2Cc2ccc(F)cc2)ccc1N1CCOCC1`, the Potency was “inactive”. With `Nc1nc(Cl)nc2c1ncn2[C@H]1C[C@H](O)[C@@H](CO)O1` the Potency was “inactive”. With `CC(C)CC(=O)Nc1ncc([N+](=O)[O-])s1` the Potency was “inactive”. In the case of `COc1ccc(NC(=O)c2ccc([N+](=O)[O-])cc2[N+](=O)[O-])c(OC)c1`, the Potency is reported as “inactive”. For `O=C(c1ccco1)N1CCN(Cc2cc(=O)c(OCc3ccc([N+](=O)[O-])cc3)co2)CC1`, the Potency was “inactive”. For `O=C(O)c1cccc(S(=O)(=O)N(Cc2ccccc2)c2ccccc2Cl)c1`, the Potency was “inactive”. With `Cc1ccc(N/C(C(Cl)=C(Cl)Cl)=C(/Cl)[N+](=O)[O-])c(C)c1` the Potency was “inactive”. For `CC(C)c1ccc(N=c2c([N+](=O)[O-])nn(-c3ccc4c(c3)OCCO4)n2O)cc1`, the Potency was “inactive”. With `CCn1cnc2c([N+](=O)[O-])c(NS(=O)(=O)c3ccc(C)cc3)ccc21` the Potency was “inactive”. For `Cc1cc(C)c2sc(NC(=O)c3ccc([N+](=O)[O-])o3)nc2c1`, the Potency was “inactive”. For `COc1ccc(C(=O)Nc2ccc3[nH]ccc3c2)cc1`, the Potency was 2.33 µM (active). In the case of `Cc1cc(C)c2nc(NC(=O)c3ccc([N+](=O)[O-])o3)sc2c1`, the Potency is reported as “inactive”. In the case of `CCC1CCCCN1C(=O)c1ccc([N+](=O)[O-])o1` (centres undefined), the Potency is reported as “inactive”. For `Cc1ccc(NC(=O)CN2C(=O)S/C(=C/c3ccc(O)c([N+](=O)[O-])c3)C2=O)cc1C`, the Potency was “inactive”. With `Cn1c(=O)c(=O)n(C)c2cc([N+](=O)[O-])c(N3CCOCC3)cc21` the Potency was “inactive”. With `O=C(Nc1ccc2oc(-c3ccncc3)nc2c1)c1ccc([N+](=O)[O-])o1` the Potency was 16.5 µM (active). In the case of `O=C(N/N=C\c1ccc([N+](=O)[O-])o1)C1COc2ccccc2O1` (centres undefined), the Potency is reported as “inactive”. With `COc1ccc(CC(NC(C)=O)C(=O)NC2CCN(c3ncccc3[N+](=O)[O-])CC2)cc1` (centres undefined) the Potency was “inactive”. With `COc1cc(/C=C/c2ccc3cccc(OC)c3n2)c(OC(C)=O)c([N+](=O)[O-])c1` the Potency was “inactive”. For `Cc1ccc(NC(C)C(=O)N/N=C/c2ccc([N+](=O)[O-])s2)cc1` (centres undefined), the Potency was “inactive”. In the case of `Cc1ccccc1-c1nc2c(=O)n(C)c(=O)nc-2n(C)n1`, the Potency is reported as 3.29 µM (active). With `O=C(Nc1nc2ccccc2s1)c1ccc([N+](=O)[O-])o1` the Potency was “inactive”. In the case of `CC(C)CNC(=S)NC(=O)c1csc([N+](=O)[O-])c1`, the Potency is reported as “inactive”. For `CCOC(=O)c1c(C)[nH]c2c1-c1ccccc1C(=O)C2=O`, the Potency was 2.61 µM (active). In the case of `CCC(C)Nc1ccc(NC(C)CC)cc1` (centres undefined), the Potency is reported as 0.165 µM (active). With `COc1ccc(-n2nc([N+](=O)[O-])c(=NCCCN3CCCC3=O)n2O)cc1` the Potency was “inactive”. In the case of `Cc1cnc([N+](=O)[O-])n1CCOC(=O)NC(=O)c1ccccc1Cl`, the Potency is reported as “inactive”. For `COc1ccc(C(C)=O)cc1COc1cccnc1[N+](=O)[O-]`, the Potency was “inactive”. In the case of `O=C(N/N=C/c1ccc([N+](=O)[O-])o1)c1cn2ccc3ccccc3c2n1`, the Potency is reported as “inactive”. In the case of `Cc1cccc(N2CCN(C(=S)Nc3ccc4nc(N5CCN(C)CC5)cc(C)c4c3)CC2)c1C`, the Potency is reported as 4.65 µM (active). For `Cc1cc2ccccn2c1C(=O)c1ccc([N+](=O)[O-])cc1[N+](=O)[O-]`, the Potency was “inactive”. With `COc1cc(/C=C2\SC(=O)N(Cc3ccc(Cl)cc3)C2=O)cc([N+](=O)[O-])c1O` the Potency was “inactive”. With `Cc1cccc(CCN=c2c([N+](=O)[O-])nn(-c3ccccc3)n2O)c1` the Potency was “inactive”. In the case of `COc1ccc(-c2nn(-c3ccccc3)cc2C(=O)N/N=C/c2ccc([N+](=O)[O-])o2)cc1`, the Potency is reported as “inactive”. With `COc1cccc([C@@H]2CC=C(C(=O)O)[C@H](c3ccccc3F)N2S(=O)(=O)c2ccc(C)cc2)c1` the Potency was “inactive”. For `CCC(=O)Nc1nc(-c2cc([N+](=O)[O-])cs2)cs1`, the Potency was “inactive”. With `COc1ccc2c3n([n+]([O-])c2c1)CCN=C3c1ccc(C)cc1` the Potency was “inactive”. For `O=C1CC(c2ccc(F)cc2)CC2=C1C(c1ccc([N+](=O)[O-])o1)Nc1ccccc1N2` (centres undefined), the Potency was “inactive”. With `O=[N+]([O-])c1ccc(/C=[N+](\[O-])CCO)o1` the Potency was “inactive”. For `COc1ccc2c3n([n+]([O-])c2c1)CCN=C3c1ccc(Cl)cc1`, the Potency was “inactive”. For `COc1ccc(S(=O)(=O)N2CCOCC2)cc1NC(=O)COc1cccnc1[N+](=O)[O-]`, the Potency was “inactive”. With `NC(=O)C1CCN(c2ncccc2[N+](=O)[O-])CC1` the Potency was “inactive”. With `Cc1nc2cc(NC(=O)c3ccc([N+](=O)[O-])s3)ccc2s1` the Potency was “inactive”. With `Cc1cccc(-n2nc([N+](=O)[O-])c(=NCc3cccnc3)n2O)c1` the Potency was “inactive”. For `CN(C)C(=O)COC(=O)c1cccc(S(=O)(=O)N2CC3(C)CC2CC(C)(C)C3)c1` (centres undefined), the Potency was “inactive”. With `CC(C)C(=O)NC(=S)Nc1ccc(S(=O)(=O)N2CCCC2)cc1` the Potency was “inactive”. With `Cc1ncc([N+](=O)[O-])n1CCOC(=O)Nc1ccc(Cl)c(Cl)c1` the Potency was “inactive”. For `O=C(Nc1ccc(N2CCN(C(=O)c3ccc(Cl)cc3)CC2)cc1)c1ccc([N+](=O)[O-])o1`, the Potency was 3.29 µM (active). For `N#Cc1c(N2CCN(c3ccc([N+](=O)[O-])cc3)CC2)[n+](=O)c2ccc(Cl)cc2n1[O-]`, the Potency was “inactive”. With `CCOC(=O)N=Nc1c2ccccc2c2nc3no[nH]c3nc12` the Potency was 0.736 µM (active). For `CS(=O)(=O)N1CCN(c2ccc(NC(=O)c3ccc([N+](=O)[O-])o3)cc2)CC1`, the Potency was 3.69 µM (active). With `COc1ccc(-n2nc([N+](=O)[O-])c(=NCCc3cccc(C)c3)n2O)cc1` the Potency was “inactive”. With `CCOC(=O)CSc1ccc(C(=O)NCCCN2CCOCC2)cc1[N+](=O)[O-]` the Potency was “inactive”. In the case of `O=[N+]([O-])c1ccc2nc(-c3ccc(OC(F)F)cc3)cn2c1`, the Potency is reported as “inactive”. For `COC(=O)c1ccccc1NC(=O)N1c2ccccc2Sc2ccccc21`, the Potency was “inactive”. In the case of `O=C1OC(CN(Cc2ccccc2)Cc2ccccc2)CN1N=Cc1ccc([N+](=O)[O-])o1` (centres undefined), the Potency is reported as “inactive”. In the case of `COc1ccccc1NC(=O)C(=O)N/N=C/c1ccc([N+](=O)[O-])s1`, the Potency is reported as “inactive”. In the case of `Cc1cc(N2CCN(C)CC2)nc2ccc(NC(=S)N3CCN(c4cccc(Cl)c4)CC3)cc12`, the Potency is reported as “inactive”. With `CN1CCN(c2ccc(NC(=O)c3ccc([N+](=O)[O-])o3)cc2Cl)CC1` the Potency was 3.69 µM (active). For `CCn1cc(-c2cc(C(=O)O)c3ccccc3n2)cn1`, the Potency was 2.07 µM (active). With `O=[n+]1c2c(n([O-])c3cc(Br)ccc31)CCC2` the Potency was “inactive”. With `N#C/C(=C(/O)c1ccc([N+](=O)[O-])o1)c1nc2ccccc2[nH]1` the Potency was 3.69 µM (active). In the case of `COc1cc2nc(N3CCN(C)CC3)nc(NC(C)C)c2cc1OC`, the Potency is reported as “inactive”. With `NC(=O)c1c(NC(=O)c2ccc([N+](=O)[O-])o2)sc2c1CCCC2` the Potency was 11.7 µM (active). In the case of `COc1ccc(NC(=O)c2ccc([N+](=O)[O-])o2)cc1`, the Potency is reported as 3.69 µM (active). For `CC(=O)Nc1ccc(NC(=O)c2c([N+](=O)[O-])cnn2C)cc1`, the Potency was “inactive”. For `CN(C)/[N+]([O-])=N/Oc1ccc([N+](=O)[O-])cn1`, the Potency was “inactive”. With `CCCC(=O)N1CCN(c2ccc(NC(=O)c3ccc([N+](=O)[O-])o3)cc2)CC1` the Potency was 3.29 µM (active). In the case of `O=C(CNc1ccc2ccccc2c1)N/N=C/c1ccc([N+](=O)[O-])o1`, the Potency is reported as “inactive”. With `CC(=O)NC(Cc1cccc(C)c1)C(=O)NC1CCN(c2ncccc2[N+](=O)[O-])CC1` (centres undefined) the Potency was “inactive”. With `COC(=O)c1sc(NC(=O)c2ccc([N+](=O)[O-])o2)c(C#N)c1C` the Potency was “inactive”. For `Cc1nonc1OCCn1c([N+](=O)[O-])cnc1C`, the Potency was “inactive”. For `CC(=O)N1CCc2c(sc(NC(=O)c3ccc([N+](=O)[O-])o3)c2C#N)C1`, the Potency was 3.29 µM (active). For `COc1ccc(CC(=O)Nc2ncc([N+](=O)[O-])s2)cc1OC`, the Potency was “inactive”. With `Nc1c(Cl)cc(C2=NCCn3c2c2ccccc2[n+]3[O-])cc1Cl` the Potency was “inactive”. With `O=[N+]([O-])c1ccc(O/N=[N+](\[O-])N2CCCCC2)c([N+](=O)[O-])c1` the Potency was “inactive”. For `O=[N+]([O-])/C(Cl)=C(/NCCO)C(Cl)=C(Cl)Cl`, the Potency was “inactive”. With `CCn1c(=NC(=O)c2cccc(N3C(=O)CCC3=O)c2)sc2c(OC)ccc(OC)c21` the Potency was “inactive”. For `O=C(/C=C/c1cccnc1)/C=C/c1cccnc1`, the Potency was 3.69 µM (active). In the case of `COc1cccc([C@@H]2CC=C(C(=O)O)[C@H](c3cccc(Cl)c3)N2S(=O)(=O)c2ccc(C)cc2)c1`, the Potency is reported as “inactive”. In the case of `CN(C)C(=O)c1cc([N+](=O)[O-])cc([N+](=O)[O-])c1N(C)C`, the Potency is reported as “inactive”. With `Cc1cccc(N2CCN(Cc3ccc([N+](=O)[O-])o3)CC2)c1C` the Potency was “inactive”. For `COc1ccc(C(=O)c2c(C)oc3cc([N+](=O)[O-])c(O)c([N+](=O)[O-])c23)cc1`, the Potency was “inactive”. In the case of `O=C(c1ccco1)N1CCN(c2c([N+](=O)[O-])nn(-c3ccc(Cl)cc3)[n+]2[O-])CC1`, the Potency is reported as “inactive”. With `Cc1cc(C)cc(N=c2c([N+](=O)[O-])nn(-c3ccc(Cl)cc3)n2O)c1` the Potency was “inactive”. In the case of `Cc1cc(N2CCN(C)CC2)nc2ccc(NC(=S)N3CCN(c4ccc(Cl)cc4)CC3)cc12`, the Potency is reported as “inactive”. With `O=[N+]([O-])c1nn(-c2ccccc2)n(O)c1=NCCc1ccccc1` the Potency was “inactive”. With `CCOC(=O)c1ccc(NS(C)(=O)=O)cc1` the Potency was “inactive”. With `NC(=O)c1c(NC(=O)CCCn2cnc([N+](=O)[O-])n2)sc2c1CCCC2` the Potency was “inactive”. In the case of `CC(=O)NC(Cc1ccccc1F)C(=O)NC1CCN(c2ncccc2[N+](=O)[O-])CC1` (centres undefined), the Potency is reported as “inactive”. In the case of `COc1ccc(C)cc1NC(=O)c1cc(S(=O)(=O)N2CCCC2)cn1C`, the Potency is reported as “inactive”. For `CC1CCCN(C(=O)c2ccc([N+](=O)[O-])o2)C1` (centres undefined), the Potency was “inactive”. For `O=c1c2c(-c3ccccc3)csc2ncn1/N=C/c1ccc(O)c([N+](=O)[O-])c1`, the Potency was “inactive”. In the case of `O=C(/C=C/c1ccc(O)c([N+](=O)[O-])c1)c1ccc2ccccc2c1`, the Potency is reported as “inactive”. In the case of `COc1ccc(S(=O)(=O)N2CCCCC2)cc1NC(=O)c1ccc([N+](=O)[O-])o1`, the Potency is reported as 3.29 µM (active). For `Cc1ccc(C2=NCCn3c2c2ccccc2[n+]3[O-])cc1`, the Potency was “inactive”. In the case of `Fc1ccc2cc(-c3ccsc3)ncc2c1`, the Potency is reported as “inactive”.
